# Test results reported in PMC5540273 (PLoS ONE, 2017).
# What was measured:
# Details in all cases: concentration: 1 μM, replicates: in singlicate; n = 1
# [1] = test system: EPHB3
# [2] = test system: EPHB4
# [3] = test system: EPHB6
# [4] = test system: ERBB2
# [5] = test system: ERBB3
# [6] = test system: ERBB4
# [7] = test system: T1, ERK1
# T1 construct: gene MAPK3
# [8] = test system: T2, ERK2
# T2 construct: gene MAPK1
# [9] = test system: T3, ERK3
# T3 construct: gene MAPK6
# [10] = test system: T4, ERK4
# T4 construct: gene MAPK4
# 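Also: KINOMEscan kinase panel screen.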
structure (smiles),measurement,setting,value
CN1C(=O)C(Nc2ccccc2)=C(c2ccccc2)C1=O [SB-300079],%Inh,[1],0%
same,%Inh,[2],0%
same,%Inh,[3],0%
same,%Inh,[4],20%
same,%Inh,[5],28%
same,%Inh,[6],18%
same,%Inh,[7],0%
same,%Inh,[8],10%
same,%Inh,[9],9%
same,%Inh,[10],31%
Cc1nnc(-c2ccc(C)c(-c3ccc(C(=O)O)cc3)c2)o1 [GW608005],%Inh,[1],6%
same,%Inh,[2],5%
same,%Inh,[3],0%
same,%Inh,[4],36%
same,%Inh,[5],0%
same,%Inh,[6],76%
same,%Inh,[7],0%
same,%Inh,[8],0%
same,%Inh,[9],0%
same,%Inh,[10],0%
COc1cc2ncn(-c3cc(OCCCc4ccccc4)c(C(N)=O)s3)c2cc1OC [GSK205189],%Inh,[1],0%
same,%Inh,[2],6%
same,%Inh,[3],39%
same,%Inh,[4],12%
same,%Inh,[5],0%
same,%Inh,[6],0%
same,%Inh,[7],5%
same,%Inh,[8],3%
same,%Inh,[9],0%
same,%Inh,[10],0%
Cc1nn2c(=O)cc(N3CCOCC3)nc2n1Cc1cccc(Cl)c1Cl [GSK2342769],%Inh,[1],16%
same,%Inh,[2],16%
same,%Inh,[3],0%
same,%Inh,[4],0%
same,%Inh,[5],0%
same,%Inh,[6],0%
same,%Inh,[7],0%
same,%Inh,[8],0%
same,%Inh,[9],0%
same,%Inh,[10],5%
COC(=O)c1c(-c2ccccc2)c2cc(Br)ccc2c(=O)n1Cc1ccc(S(C)(=O)=O)cc1,%Inh,[1],30%
same,%Inh,[2],18%
same,%Inh,[3],34%
same,%Inh,[4],55%
same,%Inh,[5],6%
same,%Inh,[6],13%
same,%Inh,[7],1%
same,%Inh,[8],38%
same,%Inh,[9],4%
same,%Inh,[10],3%
CCC(=O)c1c(-c2ccccc2)c2cc(Cl)ccc2c(=O)n1Cc1cc(C(=O)NC2CC2)n(C)n1,%Inh,[1],20%
same,%Inh,[2],23%
same,%Inh,[3],25%
same,%Inh,[4],9%
same,%Inh,[5],4%
same,%Inh,[6],0%
same,%Inh,[7],0%
same,%Inh,[8],10%
same,%Inh,[9],0%
same,%Inh,[10],5%
CCc1ccc(-c2ccc3c(c2)-c2nn(C)cc2S(=O)(=O)N3C)cc1,%Inh,[1],0%
same,%Inh,[2],0%
same,%Inh,[3],12%
same,%Inh,[4],2%
same,%Inh,[5],24%
same,%Inh,[6],0%
same,%Inh,[7],3%
same,%Inh,[8],0%
same,%Inh,[9],0%
same,%Inh,[10],0%
O=C(Nc1ccc2c(c1)OCO2)NC1CCN(c2ccnc(NCc3ccc(F)cc3)n2)CC1 [GSK1379859],%Inh,[1],15%
same,%Inh,[2],0%
same,%Inh,[3],4%
same,%Inh,[4],35%
same,%Inh,[5],0%
same,%Inh,[6],43%
same,%Inh,[7],0%
same,%Inh,[8],0%
same,%Inh,[9],9%
same,%Inh,[10],3%
Cl.c1ccc(Cn2cnc3cc(Nc4ncnc5ccccc45)ccc32)cc1 [GW272142],%Inh,[1],12%
same,%Inh,[2],13%
same,%Inh,[3],80%
same,%Inh,[4],38%
same,%Inh,[5],0%
same,%Inh,[6],33%
same,%Inh,[7],0%
same,%Inh,[8],0%
same,%Inh,[9],19%
same,%Inh,[10],0%
COc1ccc(-n2cnc3c(N)ncnc32)cc1 [SKF-97236],%Inh,[1],0%
same,%Inh,[2],0%
same,%Inh,[3],1%
same,%Inh,[4],7%
same,%Inh,[5],0%
same,%Inh,[6],1%
same,%Inh,[7],14%
same,%Inh,[8],9%
same,%Inh,[9],0%
same,%Inh,[10],0%
COc1ccc(-c2coc3ccc(-c4nnc(SCc5cccc(C#N)c5)o4)cc23)cc1,%Inh,[1],6%
same,%Inh,[2],0%
same,%Inh,[3],0%
same,%Inh,[4],14%
same,%Inh,[5],0%
same,%Inh,[6],0%
same,%Inh,[7],0%
same,%Inh,[8],26%
same,%Inh,[9],0%
same,%Inh,[10],0%
CCC(=O)c1c(-c2ccccc2)c2cc(Cl)ccc2c(=O)n1Cc1cc(S(C)(=O)=O)n(CC(N)=O)n1,%Inh,[1],0%
same,%Inh,[2],0%
same,%Inh,[3],15%
same,%Inh,[4],39%
same,%Inh,[5],0%
same,%Inh,[6],0%
same,%Inh,[7],0%
same,%Inh,[8],0%
same,%Inh,[9],0%
same,%Inh,[10],0%
Fc1cccc(CSc2nnc(-c3ccc4c(c3)CCO4)o2)c1,%Inh,[1],0%
same,%Inh,[2],0%
same,%Inh,[3],14%
same,%Inh,[4],59%
same,%Inh,[5],8%
same,%Inh,[6],0%
same,%Inh,[7],5%
same,%Inh,[8],30%
same,%Inh,[9],21%
same,%Inh,[10],0%
O=C(Nc1n[nH]c2nc(-c3ccccc3)c(Cl)cc12)C1CC1 [SB-734909],%Inh,[1],7%
same,%Inh,[2],15%
same,%Inh,[3],48%
same,%Inh,[4],6%
same,%Inh,[5],32%
same,%Inh,[6],0%
same,%Inh,[7],0%
same,%Inh,[8],0%
same,%Inh,[9],0%
same,%Inh,[10],0%
Cc1nnc(-c2ccc3ncn(-c4ccc(S(C)=O)cc4)c3c2)o1 (stereo not shown),%Inh,[1],35%
same,%Inh,[2],6%
same,%Inh,[3],3%
same,%Inh,[4],29%
same,%Inh,[5],0%
same,%Inh,[6],11%
same,%Inh,[7],0%
same,%Inh,[8],26%
same,%Inh,[9],0%
same,%Inh,[10],15%
O=c1cc(N2CCOCC2)nc2n(Cc3ccc(F)c(Cl)c3)ccn12 [GSK2297099],%Inh,[1],8%
same,%Inh,[2],15%
same,%Inh,[3],5%
same,%Inh,[4],0%
same,%Inh,[5],0%
same,%Inh,[6],24%
same,%Inh,[7],0%
same,%Inh,[8],0%
same,%Inh,[9],0%
same,%Inh,[10],25%
CCc1nc(-c2cccc(C)c2)c(-c2ccncc2)s1,%Inh,[1],7%
same,%Inh,[2],14%
same,%Inh,[3],0%
same,%Inh,[4],48%
same,%Inh,[5],0%
same,%Inh,[6],5%
same,%Inh,[7],0%
same,%Inh,[8],12%
same,%Inh,[9],0%
same,%Inh,[10],12%
Cc1cc(Nc2nc(-c3cccc(C)n3)nc3ccccc23)ccn1 [GW872411],%Inh,[1],0%
same,%Inh,[2],0%
same,%Inh,[3],0%
same,%Inh,[4],0%
same,%Inh,[5],0%
same,%Inh,[6],0%
same,%Inh,[7],0%
same,%Inh,[8],0%
same,%Inh,[9],0%
same,%Inh,[10],0%
CCCC(=O)Nc1n[nH]c2ncc(-c3cccc4ccccc34)cc12 [SB-642057],%Inh,[1],0%
same,%Inh,[2],0%
same,%Inh,[3],41%
same,%Inh,[4],11%
same,%Inh,[5],0%
same,%Inh,[6],26%
same,%Inh,[7],8%
same,%Inh,[8],0%
same,%Inh,[9],0%
same,%Inh,[10],22%
C[C@@H]1CC[C@H](C(=O)NC2CCCCC2)CN1c1cc(-c2ccc3c(N)n[nH]c3c2)nc(N)n1 [GSK2291363],%Inh,[1],20%
same,%Inh,[2],21%
same,%Inh,[3],96.7%
same,%Inh,[4],21%
same,%Inh,[5],0%
same,%Inh,[6],35%
same,%Inh,[7],14%
same,%Inh,[8],25%
same,%Inh,[9],21%
same,%Inh,[10],28%
Nc1ncnc2c1ncn2-c1ccc(Cl)cc1 [AH2635],%Inh,[1],3%
same,%Inh,[2],7%
same,%Inh,[3],10%
same,%Inh,[4],53%
same,%Inh,[5],1%
same,%Inh,[6],50%
same,%Inh,[7],0%
same,%Inh,[8],0%
same,%Inh,[9],18%
same,%Inh,[10],0%
COc1ccc(-c2cc3c(C)nc(N)nc3n([C@H]3CC[C@H](O)CC3)c2=O)cn1,%Inh,[1],0%
same,%Inh,[2],0%
same,%Inh,[3],4%
same,%Inh,[4],0%
same,%Inh,[5],0%
same,%Inh,[6],0%
same,%Inh,[7],0%
same,%Inh,[8],0%
same,%Inh,[9],0%
same,%Inh,[10],5%
COc1ccc(Nc2nccc(N3CCC(NS(=O)(=O)c4ccc(NC(C)=O)cc4)C3)n2)cc1 (stereo not shown) [GSK1379729],%Inh,[1],35%
same,%Inh,[2],25%
same,%Inh,[3],28%
same,%Inh,[4],20%
same,%Inh,[5],18%
same,%Inh,[6],0%
same,%Inh,[7],20%
same,%Inh,[8],10%
same,%Inh,[9],6%
same,%Inh,[10],0%
O=C(Nc1n[nH]c2nc(-c3ccccc3)c(Br)cc12)C1CC1 [SB-708998],%Inh,[1],5%
same,%Inh,[2],13%
same,%Inh,[3],23%
same,%Inh,[4],11%
same,%Inh,[5],3%
same,%Inh,[6],0%
same,%Inh,[7],5%
same,%Inh,[8],0%
same,%Inh,[9],2%
same,%Inh,[10],0%
Nc1nc(-c2ccccc2F)c(-c2ccnc3ccccc23)s1 [GW560459],%Inh,[1],0%
same,%Inh,[2],1%
same,%Inh,[3],0%
same,%Inh,[4],71%
same,%Inh,[5],0%
same,%Inh,[6],36%
same,%Inh,[7],10%
same,%Inh,[8],0%
same,%Inh,[9],0%
same,%Inh,[10],0%
CCn1c(-c2ccoc2)nc2cnccc21 [SB-733887],%Inh,[1],17%
same,%Inh,[2],0%
same,%Inh,[3],26%
same,%Inh,[4],8%
same,%Inh,[5],14%
same,%Inh,[6],0%
same,%Inh,[7],0%
same,%Inh,[8],0%
same,%Inh,[9],12%
same,%Inh,[10],11%
Cc1nc(N(C)[C@H]2CN(C(=O)CC#N)CC[C@H]2C)c2cc[nH]c2n1,%Inh,[1],6%
same,%Inh,[2],9%
same,%Inh,[3],19%
same,%Inh,[4],7%
same,%Inh,[5],0%
same,%Inh,[6],0%
same,%Inh,[7],8%
same,%Inh,[8],13%
same,%Inh,[9],5%
same,%Inh,[10],19%
COc1cc(Nc2nccc(N3CCC(NC(=O)C(C)c4ccc(Cl)cc4)C3)n2)cc(OC)c1OC (stereo not shown) [GSK1379757],%Inh,[1],23%
same,%Inh,[2],11%
same,%Inh,[3],94.7%
same,%Inh,[4],61%
same,%Inh,[5],0%
same,%Inh,[6],26%
same,%Inh,[7],0%
same,%Inh,[8],0%
same,%Inh,[9],5%
same,%Inh,[10],12%
O=C(NCCNc1ccnc(Nc2ccc(F)cc2)n1)Nc1ccc2c(c1)OCO2 [GSK1379882],%Inh,[1],0%
same,%Inh,[2],0%
same,%Inh,[3],38%
same,%Inh,[4],9%
same,%Inh,[5],10%
same,%Inh,[6],7%
same,%Inh,[7],0%
same,%Inh,[8],0%
same,%Inh,[9],9%
same,%Inh,[10],22%
Cc1cccc(-c2nc(Nc3ccc4c(cnn4C)c3)c3ccccc3n2)n1 [GW876731],%Inh,[1],0%
same,%Inh,[2],0%
same,%Inh,[3],13%
same,%Inh,[4],0%
same,%Inh,[5],0%
same,%Inh,[6],8%
same,%Inh,[7],0%
same,%Inh,[8],0%
same,%Inh,[9],0%
same,%Inh,[10],0%
Nc1nc(N)c2nc(-c3ccccc3)[nH]c2n1 [SKF-12778],%Inh,[1],0%
same,%Inh,[2],13%
same,%Inh,[3],39%
same,%Inh,[4],22%
same,%Inh,[5],4%
same,%Inh,[6],0%
same,%Inh,[7],7%
same,%Inh,[8],5%
same,%Inh,[9],6%
same,%Inh,[10],0%
Nc1n[nH]c2ncc(-c3ccccc3)cc12 [SB-517081],%Inh,[1],9%
same,%Inh,[2],9%
same,%Inh,[3],39%
same,%Inh,[4],24%
same,%Inh,[5],0%
same,%Inh,[6],0%
same,%Inh,[7],3%
same,%Inh,[8],0%
same,%Inh,[9],0%
same,%Inh,[10],23%
FC(F)(F)c1ccc(-c2ncn(CCCN3CCOCC3)c2-c2ccncc2)cc1 [SB-217780],%Inh,[1],0%
same,%Inh,[2],9%
same,%Inh,[3],18%
same,%Inh,[4],16%
same,%Inh,[5],0%
same,%Inh,[6],47%
same,%Inh,[7],0%
same,%Inh,[8],0%
same,%Inh,[9],7%
same,%Inh,[10],0%
CCC(=O)c1c(-c2ccccc2)c2cc(Cl)ccc2c(=O)n1Cc1cc(S(C)(=O)=O)n(CC(F)F)n1,%Inh,[1],1%
same,%Inh,[2],0%
same,%Inh,[3],0%
same,%Inh,[4],0%
same,%Inh,[5],0%
same,%Inh,[6],0%
same,%Inh,[7],7%
same,%Inh,[8],11%
same,%Inh,[9],0%
same,%Inh,[10],0%
